Experimental data published in PubChem BioAssay (NCATS).
Results filed as inconclusive are left out. Activity calls are given as the source filed them. Calls come from the whole dose curve.

Experiment: Primary qHTS to identify inhibitors of SARS-CoV-2 cell entry (AID 1645846); note: nearly all actives have a fitted effect of over 45% in size
Conditions: SARS-CoV-2 pseudovirus cell entry assay, luminescence; activity change, negative = inhibition: at 57.1 µM (top of the series) unless noted
Outline: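 Inhibition of spike-mediated entry was scored in human ACE2-transfected Expi293F cells. Particles were MLV-pseudotyped with Wuhan-Hu-1 S carrying a 19-aa C-terminal deletion; signal was luciferase after two days, scaled between spike PP and fusion-protein-free PP.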
Potency is the fitted concentration of half-maximal effect.

| Compound | Potency | activity change, negative = inhibition | outcome |
| --- | --- | --- | --- |
| COc1ccc(N2C(=O)N(c3c(C)cccc3Cl)Cc3cnc(Nc4ccc(C5CCN(C)CC5)cc4OC)nc32)nc1 | 35.5 µM (active) |  |  |
| COc1ccc([C@@H](O)[C@@H](C)Oc2ccc([C@H]3O[C@H](c4ccc(O[C@H](C)[C@H](O)c5ccc(OC)c(OC)c5)c(OC)c4)[C@H](C)[C@H]3C)cc2OC)cc1OC |  | -95.6% |  |
| Fc1ccc2[nH]ccc2c1-c1nc(N2CCOCC2)c2sc(CN3CCN(CC4CC4)CC3)cc2n1 | 31.6 µM (active) |  |  |
| FC(F)(F)c1ccc(CNc2ccc(Cc3c[nH]c4ncccc34)cn2)cc1 | 20 µM (active) |  |  |
| Cc1cc(CC(C)CC(C)(C)C)n(O)c(=O)c1 (stereo not given) | 20 µM (active) |  |  |
| CC(C)(C)Sc1c(CC(C)(C)C(=O)O)n(Cc2ccc(Cl)cc2)c2ccc(OCc3ccc4ccccc4n3)cc12 |  |  | inactive |
| N#C[C@@H]1C[C@@H]2C[C@@H]2N1C(=O)[C@@H](N)C12CC3CC(CC(O)(C3)C1)C2 |  | -14.2% |  |
| CCC(=C/[C@H](C)C/C=C/C(C)=C/[C@@H](C)C(=O)[C@@H](C)[C@H](O)[C@@H](C)C/C(C)=C/C(=O)O)/C=C/[C@@H]1OC(=O)C=C[C@@H]1C |  | -94.2% |  |
| Nc1ncnc2c1C(=O)N(c1ccc(C3CCC(CC(=O)O)CC3)cc1)CCO2 (stereo not given) |  | -0.016% |  |
| COc1cc(N2CCC(O)CC2)ccc1Nc1cc(Nc2ccccc2S(=O)(=O)C(C)C)c2cc[nH]c2n1 |  | -27.7% |  |
| CC[C@H](C)[C@@H]([C@@H](CC(=O)N1CCC[C@H]1[C@H](OC)[C@@H](C)C(=O)N[C@@H](Cc1ccccc1)c1nccs1)OC)N(C)C(=O)[C@@H](NC(=O)[C@H](C(C)C)N(C)C)C(C)C |  | -79.3% |  |
| CCCCN(CCCC)C(=O)CN1C[C@H](c2ccc3c(c2)OCO3)[C@@H](C(=O)O)[C@@H]1c1ccc(OC)cc1 |  | -74.4% |  |
| CC(C)NC(=O)COc1cccc(-c2nc(Nc3ccc4[nH]ncc4c3)c3ccccc3n2)c1 |  | -14.8% |  |
| CC(C)(O)CS(=O)(=O)Nc1ccc2c(c1)CCN(C(=O)COc1cccnc1)C2 |  | -97.4% |  |
| CN(C)CCOc1ccc(-c2nc(-c3ccc4c(c3)CC/C4=N\O)c(-c3ccncc3)[nH]2)cc1 | 12.6 µM (active) |  |  |
